Screens: PubChem, National Center for Advancing Translational Sciences (NCATS)
Hits are enriched below; roughly 6.8% of the tested compounds scored in any of these assays.
SW480 rereplic = induces DNA re-replication in SW480 colon adenocarcinoma cells | Potency, µM (titrated, usually from 46.1 µM), without a hit: at the highest dose re-replication activation, usual class: activators | SW480 DNA re-replication, Hoechst DNA content imaging, 48 h | AID 624297 | actives 1.8% (n = 340,000); also: % of control where 0% means no effect; nearly all actives have a fitted effect of over 55% in size
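Per well, 250 cells were exposed to pinned compound for 48 hr. Nuclear DNA was visualised with Hoechst (40 min, 37 C) and total object intensity recorded by fluorescence scanning.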
TSG101-PTAP inh = blocks PTAP/TSG101 interaction to inhibit HIV-1 budding. Fluorescence polarization, FITC-PTAP peptide / Tsg101 binding. 340,000 tested, under 10 active. Potency, µM (top dose mostly 115 µM), inactives show at the top dose activity change, negative = inhibition, usual class: inhibitors. AID 493005; active = well fitted inhibition curve with a large enough effect in the main read-out, with a control signal flat, not every such curve was filed as active; inconclusive = small, poorly fitted or top-dose-only effect, or effect the other way, or a change in a side signal; inactive = no such curve, though single readings can be large or run the other way; also: % of control where 0% means no effect
Target sequence (Q99816 whole entry, looked up): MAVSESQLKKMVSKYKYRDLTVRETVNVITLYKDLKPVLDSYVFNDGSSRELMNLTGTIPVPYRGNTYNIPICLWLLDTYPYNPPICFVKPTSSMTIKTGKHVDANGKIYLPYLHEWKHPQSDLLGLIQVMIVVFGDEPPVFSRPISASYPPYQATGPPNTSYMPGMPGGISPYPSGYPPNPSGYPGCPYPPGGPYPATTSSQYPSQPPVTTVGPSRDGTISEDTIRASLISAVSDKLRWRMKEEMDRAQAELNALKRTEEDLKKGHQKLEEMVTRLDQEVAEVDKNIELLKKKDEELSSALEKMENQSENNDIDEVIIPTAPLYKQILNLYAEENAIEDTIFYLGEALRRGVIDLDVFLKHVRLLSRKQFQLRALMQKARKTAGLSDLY
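FP read-out: FITC-PTAP peptide, 50 nM final, binding Tsg101 binding domain, 10 uM final; 20 min, r.t.; 10 mM HEPES pH 7.5, 0.15 M NaCl, 0.01% Tween 20, 3 mM EDTA, 0.1 mM TCEP.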
KB-V1 MDR tox = KB-V1 MDR subline cytotoxicity; KB-V1 MDR cells viability, CellTiter-Glo, 72 h; Potency, µM (highest dose often 46.1 µM), most hits filed as cytotoxic; actives 3.4% (n = 400,000); also: % is scaled to controls: 0 for no effect and ±100 for the full control effect; nearly all actives have a fitted effect of over 60% in size
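Readout: CellTiter-Glo luminescence, 10 min after addition. Cells: KB-V1 MDR subline, 72 h at 37 degrees C with compound. Analysis: corrected, normalized data fitted to concentration-effect curves.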
PINK1 modulator = PINK1 expression modulation; actives 0.2% (n = 410,000); PINK1 immunofluorescence, high-content cytometry, 24 h; AID 624263; Potency, µM (doses to about 76.6 µM), inactives show top-dose activation (PINK1 increase), hits mostly activators; active = well fitted activation curve with a large enough effect; inconclusive = small, poorly fitted or top-dose-only effect; cell line not stated here; also: % of control where 0% means no effect; nearly all actives have a fitted effect of over 65% in size
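Fluorescence from anti-PINK1 antibody, together with nuclear and cell stains, was scanned on a laser-scanning cytometer. Before staining, stable-line cells were incubated 24 hours with compounds at 5 concentrations; primary antibody 12 h at 10 degrees C.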
MCF10A rerep = inducers of DNA re-replication in MCF 10A breast cells | MCF 10A DNA re-replication, Hoechst nuclear intensity, 48 h | Potency, µM (highest dose often 46.1 µM), for inactives: top-dose activity, positive = re-replication, most hits filed as activators | actives 2.9% (n = 350,000); also: % of control where 0% means no effect; nearly all actives have a fitted effect of over 50% in size
KB-3-1 tox = KB-3-1 parental cell cytotoxicity; KB-3-1 viability, CellTiter-Glo ATP luminescence, 72 h; Potency, µM (series often up to 46.1 µM), actives largely listed as cytotoxic; actives 1.4% (n = 400,000); also: % is scaled to controls: 0 for no effect and ±100 for the full control effect; nearly all actives have a fitted effect of over 60% in size
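KB-3-1 cells, DMEM (no phenol red) + 10% FBS; compound by pin transfer, 72 h, 37 °C. Readout: CellTiter-Glo luminescence after 10 min. Data normalized, curve-fitted.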
* hit, by the source's call; i = inactive; ? = inconclusive; . = no result given; [ ] = dose if it differs, or a comment. Unless noted, calls follow the shape of the dose curve; as a rule, active = well fitted curve in the direction sought with a large enough effect; inconclusive = small, poorly fitted or top-dose-only effect, or another doubt; inactive = no such curve, though single readings can be large; an effect the other way counts as inactive or inconclusive. Potency is read from the fitted curve at half-maximal effect.

SMILES	SW480 rereplic	TSG101-PTAP inh	KB-V1 MDR tox	PINK1 modulator	MCF10A rerep	KB-3-1 tox
Cc1nn(-c2ccccc2)c(Cl)c1/C=N/NC(=O)OC(C)(C)C	-11.6%	-2.7%	13µM*	0.1%	?	i
Cc1ccc(C2=NN(C(=S)Nc3ccccc3)C(c3ccco3)C2)cc1 (centres undefined)	-0.1%	-4.1%	i	-0.9%	-1.7%	i
Cc1cccc(C)c1NC(=O)CCCSc1nc2ccccc2s1	-0.1%	0.3%	i	8.0%	?	i
CCOC(=O)c1sc(NC(=O)CCc2ccccc2)nc1C	5.8µM*	-2.0%	i	6.5%	19.9%	?
COc1ccc(C(=O)NCC2Cc3cc(C)cc(-c4nc5ccccc5s4)c3O2)c(OC)c1OC (centres undefined)	.	.	.	-1.1%	.	.
NC(=S)NN=C1Cc2cccc3cccc1c23	-3.8%	0.2%	1.3µM*	0.4%	-2.9%	1.3µM*
Cc1cccc(-n2c(SCC(=O)NCc3ccco3)nc3ccccc3c2=O)c1	?	0.1%	10.3µM*	-0.9%[38.3 µM]	?	i
Cc1ccc(S(=O)(=O)c2c(N)n(CCCO)c3nc4ccccc4nc23)cc1	6.1%	-0.2%	i	2.4%	-1.0%	i
Cc1[nH]c2ccccc2c1/C=C/c1nc2ccccc2c(=O)n1CCO	?	?	11.6µM*	-3.4%	?	11.6µM*
N#CC(c1cccc(Cl)c1)c1ccc2c(C(F)(F)F)cc(C(F)(F)F)nc2n1 (centres undefined)	?	4.5%	0.92µM*	?	?	?
CC(C)(CC(=O)NCc1ccc(Cl)cc1Cl)CC1=NS(=O)(=O)c2ccccc2N1	.	.	?	44.7µM*	.	?
Cc1ccc(C(=O)C=Cc2ccc3c(c2)OCO3)c(C)c1	.	.	i	-0.7%	.	?
Cc1ccc(-c2nc(C=Nc3ccc(O)cc3)c(O)o2)cc1	5.8µM*	?	?	3.3%	14.6µM*	i
COc1ccc(CC(=O)NCc2ccc3c(c2)CCN3C(=O)c2ccc(Cl)cc2)cc1OC	.	.	.	2.0%	.	.
CCCN(Cc1nnc(-c2cccs2)o1)C(=O)c1cccc(S(=O)(=O)N2CCOCC2)c1	-3.7%	-0.2%	23.1µM*	0.7%	-5.4%	i
Cc1ccc(Nc2ncnc3onc(C)c23)cc1Cl	.	.	i	-0.1%	.	i
Cc1nnc(SC(C)C(=O)Nc2ncc(Cl)cc2Cl)n1Cc1ccccc1 (centres undefined)	-5.9%	0.3%	i	0.5%	-2.1%	?
COc1ccccc1CN1CCOc2ccc(CN3CCC(Oc4cccnc4)CC3)cc2C1	.	.	.	-0.6%	.	.
CCN(CC)C(=S)SCC(=O)c1ccc(F)cc1	?	-3.8%	18.4µM*	-1.5%	?	?
COc1ccc(C(C)=O)cc1CN1CCCCC1	0.1%	-0.8%	i	2.2%	14.6µM*	i
Cc1ccc(/C=C/c2onc(C)c2S(=O)(=O)N2CCC(C(=O)N(CCC(C)C)Cc3ccco3)CC2)cc1	.	.	.	2.3%	.	.
Cc1ccc(S(=O)(=O)N(CC(=O)N2CCN(c3ccccc3F)CC2)C2CCCCC2)cc1	4.3%	-7.1%	4.61µM*	-0.9%	10.0%	?
COc1cc(-c2ncc3ccccn23)cc(OC)c1OC	-10.0%	-0.9%	14.6µM*	12.9%	?	i
O=C(c1ccc(F)cc1)N1CCC(C(=O)N2CCN(S(=O)(=O)c3cccc(F)c3)CC2)CC1	?	0.0%	i	4.7%	3.1%	i
COCCNC(=O)c1ccc2c(c1)ncn2-c1cccc(C)c1	?	-4.2%	?	12.4%	?	?
SMILES	SW480 rereplic	TSG101-PTAP inh	KB-V1 MDR tox	PINK1 modulator	MCF10A rerep	KB-3-1 tox
Cc1cc(/C=C2\SC(=Nc3ccc(F)cc3)NC2=O)c(C)n1-c1ccc(S(N)(=O)=O)cc1	8.2µM*	-1.4%	i	-0.5%	1.64µM*	6.51µM*
O=C1CC(C(=O)N2CCCC(c3nc(-c4ccncc4)ncc3-c3ccccc3)C2)C2(CCCCC2)O1 (centres undefined)	.	.	.	0.6%	.	.
Cc1cc(-c2ccnc(-n3ncc(C(=O)NCC4CCCN(C)C4)c3C3CC3)n2)c(C)s1 (centres undefined)	.	.	.	-0.6%	.	.
CC(C)(C)OC(=O)N1CCC(c2c(C(=O)Nc3ccc4c(c3)OCCO4)cnn2-c2ccccc2)CC1	.	.	i	-0.3%	.	i
Cc1nc(-c2ccc(F)cc2)sc1CCNC(=O)c1ccccc1C(F)(F)F	.	.	i	2.2%	.	i
C[C@@]12C(=O)Nc3ccc(Cl)cc3C(=O)N1[C@H]1c3cc(Br)ccc3OC[C@@H]1[C@@H]2c1ccccc1	16.4µM*	-2.3%	i	2.7%	1.3%	i
CCOc1cc([C@@H]2C[C@H]3CN(c4ccccc4)C(=O)[C@]34CCCN24)ccc1OC	10.7%	-1.2%	i	7.6%	?	i
CCCCCCOc1ccc(C(=O)O)cc1C#N	-0.5%	-4.9%	i	0.6%	18.4µM*	i
COc1ccc(Nc2nnc(SCC(=O)/C=C3/N(C)c4ccccc4C3(C)C)s2)cc1	0.2%	-5.3%	2.59µM*	-0.5%	?	?
O=c1cc(N2CCN(c3ccccc3Cl)CC2)[nH]c(=O)n1Cc1ccc(F)cc1	?	-2.8%	20.6µM*	13.2%	2.06µM*	4.61µM*
CCc1noc(-c2ccc(N3CCC(C)CC3)c([N+](=O)[O-])c2)n1	.	.	i	0.9%	.	i
CCOc1cc(/C=C2\N=C(SC(C)C(N)=O)N(c3ccc(OC(F)F)cc3)C2=O)ccc1O (centres undefined)	18.4µM*	20.2%	i	6.0%	10.3µM*	i
C[C@@H]1CN(Cc2ccc3c(c2)CN(C(=O)CCc2nc4ccc(F)cc4[nH]2)CCO3)C[C@H](C)O1	.	.	.	0.1%	.	.
COc1cc(OC)c(C(=O)C=Cc2ccc(OC)c(OC)c2)c(OC)c1	18.4µM*	-8.8%	?	-2.1%	168.6%	?
O=C(NC1CCCc2ccccc21)C1CCN(S(=O)(=O)c2ccccc2)CC1 (centres undefined)	2.2%	-0.3%	?	1.0%	2.3%	i
CCC(=O)N1CCc2cc(Br)cc(S(=O)(=O)CCC(=O)N3CCN(c4ccccc4F)CC3)c21	.	.	i	-1.5%	.	i
CC/C(=N/Nc1ccccc1)c1cnnc(-c2ccccc2)n1	-0.3%	-3.8%	?	?	8.8%	?
Cc1nn(-c2ccccc2)c(C)c1/C=N/NC(=O)CSc1nnc(SCc2ccc(Cl)cc2)s1	14.7%	-2.7%	2.31µM*	-1.8%	16.5%	?
CCOc1cc(-c2c(C#N)c(N)nc3c2CCc2ccccc2-3)ccc1O	?	-3.1%	23.1µM*	8.3%	?	?
CCCCc1nc(NCCO)c(C#N)c2c1CCCC2	2.8%	-1.8%	?	0.0%	19.0%	i
